Experimental data as given in paper PMC5349851, “Combinatorial bZIP dimers display complex DNA-binding specificity landscapes”.

How the values were obtained:
Test in all cases: SELEX-seq (CSI, HT-SELEX, round 3); SELEX-seq: 1x PBS (10 mM phosphate, 137 mM NaCl, 2.7 mM KCl) pH 7.6, 2.5 mM DTT, 50 ng/ul poly dI-dC, 0.1% BSA, 50 nM biotinylated bZIP (1:3 with partner for heterodimers), 100 nM library, room temperature, 1 h, 3 rounds; high values mean tight binding
Conditions in all cases: protein: recombinant;recombinant; copies: 1;1; dsDNA, one strand shown
BATF2;ATF4 = BATF2;ATF4 (Homo sapiens;Homo sapiens, UniProt Q8N1L9;P18848 8-85;269-346, |)
BATF3;NFIL3 = target: T1, BATF3;NFIL3 (Homo sapiens;Homo sapiens, UniProt Q9NR55;Q16649 26-99;64-134, |)
T1 sequence 1: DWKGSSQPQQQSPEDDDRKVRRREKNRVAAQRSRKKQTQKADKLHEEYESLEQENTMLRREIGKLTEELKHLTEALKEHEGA
T1 sequence 2: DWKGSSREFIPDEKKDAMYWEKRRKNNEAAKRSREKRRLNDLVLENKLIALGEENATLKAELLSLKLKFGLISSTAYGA

CEBPE;CEBPE = target: T2, CEBPE;CEBPE (Homo sapiens;Homo sapiens, UniProt Q15744;Q15744 195-267;195-267, |)
T2 sequence 1: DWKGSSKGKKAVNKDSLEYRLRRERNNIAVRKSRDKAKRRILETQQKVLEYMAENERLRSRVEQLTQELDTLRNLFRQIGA
T2 sequence 2: T2 sequence 1

JUNB;CEBPE = target: T3, JUNB;CEBPE (Homo sapiens;Homo sapiens, UniProt P17275;Q15744 259-332;195-267, |)
T3 sequence 1: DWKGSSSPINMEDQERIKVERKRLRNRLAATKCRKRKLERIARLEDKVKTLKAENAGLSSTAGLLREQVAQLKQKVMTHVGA
T3 sequence 2: T2 sequence 1

JUNB;BATF = target: T4, JUNB;BATF (Homo sapiens;Homo sapiens, UniProt P17275;Q16520 259-332;17-90, |)
T4 sequence 1: T3 sequence 1
T4 sequence 2: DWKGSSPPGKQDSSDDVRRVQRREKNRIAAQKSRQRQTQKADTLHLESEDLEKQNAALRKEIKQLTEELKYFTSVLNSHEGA

JUNB;FOSL1 = target: T5, JUNB;FOSL1 (Homo sapiens;Homo sapiens, UniProt P17275;P15407 259-332;96-169, |)
T5 sequence 1: T3 sequence 1
T5 sequence 2: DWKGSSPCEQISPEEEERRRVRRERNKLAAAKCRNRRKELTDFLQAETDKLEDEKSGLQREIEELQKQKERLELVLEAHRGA

JUNB;FOS = JUNB;FOS (Homo sapiens;Homo sapiens, UniProt P17275;P01100 259-332;128-201, |)
JUNB;NFE2 = target: T6, JUNB;NFE2 (Homo sapiens;Homo sapiens, UniProt P17275;Q16621 259-332;221-337, |)
T6 sequence 1: T3 sequence 1
T6 sequence 2: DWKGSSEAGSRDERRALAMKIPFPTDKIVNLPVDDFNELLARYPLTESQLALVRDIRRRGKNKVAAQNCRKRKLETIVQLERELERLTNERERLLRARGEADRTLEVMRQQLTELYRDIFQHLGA

JUNB;NFE2L1 = JUNB;NFE2L1 (Homo sapiens;Homo sapiens, UniProt P17275;Q14494 259-332;609-725, |)
JUNB;HLF = target: T7, JUNB;HLF (Homo sapiens;Homo sapiens, UniProt P17275;Q16534 259-332;216-293, |)
T7 sequence 1: T3 sequence 1
T7 sequence 2: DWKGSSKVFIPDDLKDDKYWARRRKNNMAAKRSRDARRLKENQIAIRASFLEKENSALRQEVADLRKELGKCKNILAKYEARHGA

JUNB;BATF2 = target: T8, JUNB;BATF2 (Homo sapiens;Homo sapiens, UniProt P17275;Q8N1L9 259-332;8-85, |)
T8 sequence 1: T3 sequence 1
T8 sequence 2: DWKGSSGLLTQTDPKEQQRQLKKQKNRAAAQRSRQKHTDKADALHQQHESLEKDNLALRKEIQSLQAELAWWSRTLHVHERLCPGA

JUNB;CREBZF = target: T9, JUNB;CREBZF (Homo sapiens;Homo sapiens, UniProt P17275;Q9NS37 259-332;195-272, |)
T9 sequence 1: T3 sequence 1
T9 sequence 2: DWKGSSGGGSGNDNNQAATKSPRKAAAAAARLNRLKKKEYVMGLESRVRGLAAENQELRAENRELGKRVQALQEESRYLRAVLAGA

BATF;HLF = target: T10, BATF;HLF (Homo sapiens;Homo sapiens, UniProt Q16520;Q16534 17-90;216-293, |)
T10 sequence 1: T4 sequence 2
T10 sequence 2: T7 sequence 2

BATF;NFIL3 = target: T11, BATF;NFIL3 (Homo sapiens;Homo sapiens, UniProt Q16520;Q16649 17-90;64-134, |)
T11 sequence 1: T4 sequence 2
T11 sequence 2: T1 sequence 2

FOSL1;CEBPE = target: T12, FOSL1;CEBPE (Homo sapiens;Homo sapiens, UniProt P15407;Q15744 96-169;195-267, |)
T12 sequence 1: T5 sequence 2
T12 sequence 2: T2 sequence 1

FOSL1;FOSL1 = target: T13, FOSL1;FOSL1 (Homo sapiens;Homo sapiens, UniProt P15407;P15407 96-169;96-169, |)
T13 sequence 1: T5 sequence 2
T13 sequence 2: T5 sequence 2

FOSL1;NFE2 = target: T14, FOSL1;NFE2 (Homo sapiens;Homo sapiens, UniProt P15407;Q16621 96-169;221-337, |)
T14 sequence 1: T5 sequence 2
T14 sequence 2: T6 sequence 2

FOS;BATF = FOS;BATF (Homo sapiens;Homo sapiens, UniProt P01100;Q16520 128-201;17-90, |)
FOS;FOSL1 = FOS;FOSL1 (Homo sapiens;Homo sapiens, UniProt P01100;P15407 128-201;96-169, |)
FOS;NFE2 = FOS;NFE2 (Homo sapiens;Homo sapiens, UniProt P01100;Q16621 128-201;221-337, |)

Sequence	binding signal (BATF2;ATF4)	binding signal (BATF3;NFIL3)	binding signal (CEBPE;CEBPE)	binding signal (JUNB;CEBPE)	binding signal (JUNB;BATF)	binding signal (JUNB;FOSL1)	binding signal (JUNB;FOS)	binding signal (JUNB;NFE2)	binding signal (JUNB;NFE2L1)	binding signal (JUNB;HLF)	binding signal (JUNB;BATF2)	binding signal (JUNB;CREBZF)	binding signal (BATF;HLF)	binding signal (BATF;NFIL3)	binding signal (FOSL1;CEBPE)	binding signal (FOSL1;FOSL1)	binding signal (FOSL1;NFE2)	binding signal (FOS;BATF)	binding signal (FOS;FOSL1)	binding signal (FOS;NFE2)
ATGACGCAAT	0.0339 relative CSI intensity (max = 1)	0.0474 relative CSI intensity (max = 1)	0.259 relative CSI intensity (max = 1)	0.333 relative CSI intensity (max = 1)	0.00832 relative CSI intensity (max = 1)	0.00312 relative CSI intensity (max = 1)	0.00347 relative CSI intensity (max = 1)	0.344 relative CSI intensity (max = 1)	0.169 relative CSI intensity (max = 1)	0.176 relative CSI intensity (max = 1)	0.00872 relative CSI intensity (max = 1)	0.0122 relative CSI intensity (max = 1)	0.105 relative CSI intensity (max = 1)	0.155 relative CSI intensity (max = 1)	0.0294 relative CSI intensity (max = 1)	0.0097 relative CSI intensity (max = 1)	0.18 relative CSI intensity (max = 1)	0.00539 relative CSI intensity (max = 1)	0.0408 relative CSI intensity (max = 1)	0.0862 relative CSI intensity (max = 1)
ATGACGTAAT	0.119 relative CSI intensity (max = 1)	0.178 relative CSI intensity (max = 1)	0.0888 relative CSI intensity (max = 1)	0.0862 relative CSI intensity (max = 1)	0.0325 relative CSI intensity (max = 1)	0.017 relative CSI intensity (max = 1)	0.00946 relative CSI intensity (max = 1)	0.12 relative CSI intensity (max = 1)	0.116 relative CSI intensity (max = 1)	0.537 relative CSI intensity (max = 1)	0.0936 relative CSI intensity (max = 1)	0.0382 relative CSI intensity (max = 1)	0.71 relative CSI intensity (max = 1)	0.786 relative CSI intensity (max = 1)	0.00904 relative CSI intensity (max = 1)	0.0331 relative CSI intensity (max = 1)	0.129 relative CSI intensity (max = 1)	0.0179 relative CSI intensity (max = 1)	0.0348 relative CSI intensity (max = 1)	0.0286 relative CSI intensity (max = 1)
ATGACGTCAT	0.216 relative CSI intensity (max = 1)	0.218 relative CSI intensity (max = 1)	0.0521 relative CSI intensity (max = 1)	0.104 relative CSI intensity (max = 1)	0.784 relative CSI intensity (max = 1)	0.3 relative CSI intensity (max = 1)	0.188 relative CSI intensity (max = 1)	1 relative CSI intensity (max = 1)	1 relative CSI intensity (max = 1)	1 relative CSI intensity (max = 1)	1 relative CSI intensity (max = 1)	1 relative CSI intensity (max = 1)	0.814 relative CSI intensity (max = 1)	1 relative CSI intensity (max = 1)	0.0518 relative CSI intensity (max = 1)	1 relative CSI intensity (max = 1)	0.466 relative CSI intensity (max = 1)	1 relative CSI intensity (max = 1)	0.96 relative CSI intensity (max = 1)	0.106 relative CSI intensity (max = 1)
